Consider 15 compounds from PubChem BioAssay (NCI).

About 83,000 compounds went through this panel and 20% of them were active in at least one assay; those are over-represented in the sample as a whole.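 Interpretation: 100, growth as untreated; towards 0, rising growth inhibition; 0, no net growth; 0 to -100, cell death. Compounds scoring below 10 were considered active.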 A number with no mark means an inactive call. Active and inactive are the calls of the source.

Experiment in all cases: NCI-60 one-dose screen, 48 h (100 = growth as untreated, 0 = no growth, -100 = all killed)
What all share (settings): 10 µM unless noted

The subject of assay [1] is HCT-15 colon.
Assay [2] deals with HT29 colon.
Assay [3] has as its system SNB-75 CNS.
Assay [4] relates to SNB-19 CNS.
Assay [5] concerns U251 CNS.
The subject of assay [6] is PC-3 prostate.
Assay [7] has as its system SK-MEL-5 melanoma.
The test system of assay [8] is UACC-62 melanoma.
The test system of assay [9] is LOX IMVI melanoma.
The test system of assay [10] is SK-MEL-28 melanoma.
The test system of assay [11] is EKVX NSCLC.
Assay [12] deals with SN12C renal.
Assay [13] deals with UO-31 renal.
Assay [14] has as its system TK-10 renal.
Assay [15] has as its system ACHN renal.
The test system of assay [16] is CAKI-1 renal.
The test system of assay [17] is CCRF-CEM leukemia.
In assay [18] the test system is MOLT-4 leukemia.
Assay [19] deals with A498 renal.

With `CNC(=O)c1cc(Oc2ccc3nc(NC(=O)c4ccc(N5CCOCC5)c(C(F)(F)F)c4)sc3c2)ccn1`, the growth in [1] is 51.5%; in assay [2] it was 48.5%; in assay [3], 96.2%; in assay [4], 86.6%; in assay [5], 65.6%; in assay [6], 59%. For the same compound, the growth in assay [7] is 28.8%; in assay [8], 47.7%; in assay [9] it was 76.3%; in [10], 86.1%; in assay [11], 78.7%; in [12] it was 90.4%. For the same compound, the growth in assay [13] was 54.7%; in assay [14], 127%; in assay [15], 91.5%; in assay [16], 87.2%; in assay [17] it was 75.6%; in assay [18], 75.8%.

Take `O=C(Cn1c(-c2ccccc2)nc2cc(Cl)c(Cl)cc21)N=Nc1c(O)[nH]c2ccc(Cl)cc12`: the growth was 68.7% in [1]; 51.4% in [2]; 101% in [3]; 87.8% in assay [4]; 93.8% in assay [5]; 70.8% in assay [6]. For the same compound, the growth in assay [7] is 79.5%; in [8] it was 71.7%; in assay [9], 72.2%; in assay [10], 66.4%; in assay [11], 75.5%; in assay [12], 89.8%. Moreover, the growth in assay [13] is 73.7%; in assay [14], 104%; in [15], 74.3%; in [16], 70.2%; in assay [17], -8.19% (active); in assay [18] it was 72.3%.

For the compound `CC(C)(C)CC(C)(C)n1nnnc1C(Nc1nccs1)c1cc2cccc3ccc4cccc1c4c32` (stereo unspecified), the growth was 94.9% in [1]; 104% in assay [2]; 91.5% in [3]; 89.9% in assay [4]; 98.1% in assay [5]; 96.9% in assay [6]. Further, the growth in assay [7] was 100%; in assay [8], 68.4%; in assay [9], 97%; in [10], 101%; in [11], 97.2%; in assay [12], 99.4%. The growth in assay [13] was 87.9%; in assay [14], 108%; in assay [15], 96.1%; in assay [16] it was 75.9%; in assay [17], 106%; in assay [18], 121%.

On to `CC(O)c1cc2ccccc2c(=O)o1` (stereo unspecified), for which the growth is 103% in [1]; 105% in [2]; 110% in assay [3]; 99.6% in assay [4]; 103% in assay [5]; 95.2% in assay [6]. Further, the growth was 97% in assay [7]; 97.9% in [8]; 97.3% in [9]; 101% in [10]; 102% in assay [11]; 101% in [12]. The growth in assay [13] is 89.9%; in assay [14], 105%; in assay [15] it was 102%; in assay [16], 91.5%; in assay [17] it was 1.19% (active); in assay [18], 107%.

As to `O=C1/C(=C/C=C/c2ccco2)SC(=S)N1C1CCCCC1`, the growth in assay [1] is 79.2%; in assay [2] it was 85.3%; in assay [3], 103%; in [4], 93.9%; in assay [5], 84%; in [6], 92.9%. The growth in assay [7] is 58.4%; in assay [8], 56.7%; in [9], 103%; in assay [10] it was 72.5%; in [11] it was 93%; in assay [12], 83.4%. For the same compound, the growth in [13] is 85.6%; in assay [14] it was 106%; in [15], 96%; in assay [16], 93.1%; in assay [17] it was 91.2%; in [18] it was 90.5%.

As to `CCN1CCN(Cc2ccc(C(=O)Nc3ccc(C)c(Oc4ccc(-c5[nH]nc6ncnc(N)c56)cc4)c3)cc2C(F)(F)F)CC1`, the growth in assay [1] is 68.6%; in [2], 17%; in [3], 95.8%; in assay [4], 101%; in assay [5], 89.4%; in assay [6], 70.7%. Also, the growth in assay [7] is 76.1%; in assay [8], 89.1%; in assay [9], 57.2%; in assay [10], 75.4%; in assay [11], 106%; in [12] it was 86.5%. Besides, the growth in assay [13] is 84.4%; in [14], 117%; in [15], 91.9%; in assay [16] it was 88.3%; in assay [19], 98.4%; in assay [17], 31%. In addition, in assay [18], the growth is 67.4%.

Consider `CCO/C=N/C1=C(C#N)C(c2ccc(Cl)cc2)c2sc3c(CC)cccc3c2O1` (stereo unspecified), for which the growth was 23.3% in assay [1]; 10.7% in assay [2]; -5.34% (active) in assay [3]; 24.1% in assay [4]; 20% in [5]; 16.5% in assay [6]. For the same compound, the growth in assay [7] is 20.5%; in assay [8] it was 15.8%; in assay [9] it was 29.9%; in assay [10], 61.2%; in assay [11] it was 47.8%; in [12], 36.3%. In addition, the growth was 39.5% in [13]; 60.6% in assay [14]; 40.9% in [15]; 40.6% in assay [16]; 2.43% (active) in assay [19]; 16.1% in assay [17]. The growth in assay [18] was 23.6%.

Regarding `CCn1c(SCC(=O)Nc2cccc(C(=O)/C=C/c3ccc(C)cc3)c2)nc2ccccc2c1=O`, the growth in [1] is 49.2%; in assay [2] it was 65.8%; in [3], 93.3%; in [4] it was 81.2%; in assay [5] it was 80.1%; in assay [6] it was 60.7%. Further, the growth is 90% in assay [7]; 70.1% in [8]; 37.6% in assay [9]; 95.8% in [10]; 98.8% in assay [11]; 88% in [12]. The growth in [13] is 58.9%; in assay [14] it was 120%; in assay [15], 92.2%; in [16], 80.2%; in [19] it was 94.2%; in [17] it was 67.4%. In [18], the growth is 88%.

In the case of `COc1ccc(-n2c(SCc3nnc(NC(=O)c4ccc(Br)cc4)s3)nc3cc(OC)c(OC)cc3c2=O)cc1`, the growth is 85.1% in assay [1]; 104% in [2]; 93.4% in assay [3]; 89.6% in assay [4]; 86.3% in assay [5]; 87.9% in [6]. In addition, the growth in assay [7] was 91.8%; in assay [8] it was 91.4%; in [9], 90.5%; in assay [10] it was 88.7%; in assay [11], 91.1%; in assay [12], 91%. Besides, the growth in [13] is 84.2%; in [14], 118%; in assay [15], 97.5%; in assay [16], 83.8%; in assay [17], 90.9%; in [18], 105%.

Turning to `COc1cc2nc(Cl)nc(Nc3cccc(C4=Nc5c(N)nc(N)nc5NC(c5ccc6c(c5)OCO6)C4)c3)c2cc1OC` (stereo unspecified), the growth in assay [1] was 33.2%; in assay [2], 68.9%; in [3] it was 82.2%; in [4], 78.4%; in [5], 8.17% (active); in assay [6] it was 63.6%. Besides, the growth in [7] is 72.1%; in assay [8], 94.8%; in [9] it was 52.6%; in assay [10], 106%; in [11], 86.1%; in assay [12], 78.6%. In addition, the growth in assay [13] is 86%; in [14] it was 113%; in assay [15], 94%; in assay [16] it was 82.8%; in assay [19], 105%; in assay [17], 26.8%. Besides, in assay [18], the growth is 27%.

As to `O=C1CCCc2nc(Nc3ccc(S(=O)(=O)Nc4ccc([N+](=O)[O-])cc4)cc3)ncc21`, the growth in assay [1] is 103%; in assay [2], 118%; in assay [3], 92.6%; in [4], 96.2%; in [5], 103%; in [6] it was 105%. The growth in assay [7] was 104%; in assay [8], 90.3%; in [9], 97.1%; in [10], 106%; in assay [11], 100%; in [12] it was 96.2%. For the same compound, the growth was 87.1% in [13]; 105% in assay [14]; 104% in [15]; 89.9% in [16]; 99.8% in assay [17]; 101% in [18].

Consider `N#C/C(=C\c1ccc(-c2ccc(Cl)cc2Cl)o1)c1ccc(F)cc1`, for which the growth in assay [1] is 94.5%; in [2], 96.4%; in [3], 77.6%; in assay [4] it was 96.7%; in [5], 98.5%; in assay [6], 87.8%. Also, the growth in assay [7] was 95.7%; in assay [8], 71.2%; in [9], 87.6%; in assay [10] it was 102%; in assay [11], 87.4%; in assay [12], 98.6%. Also, the growth in assay [13] was 81.5%; in assay [14], 138%; in assay [15], 89.9%; in assay [16], 68.8%; in [17], 93.7%; in [18] it was 93.8%.

With `COc1ccc(S(=O)(=O)NCCCNc2nccc(-c3[nH]c(-c4ccccc4)nc3-c3ccc(Cl)c(O)c3)n2)cc1`, the growth is 93.7% in [1]; 73.8% in assay [2]; 108% in [3]; 105% in assay [4]; 83.3% in assay [5]; 66.4% in assay [6]. Besides, the growth in assay [7] was 56.9%; in [8], 18.1%; in assay [9] it was 56.9%; in assay [10] it was 23.5%; in [11], 113%; in assay [12], 84.2%. Also, the growth in assay [13] was 116%; in assay [14] it was 126%; in [15], 96.2%; in assay [16], 102%; in assay [19], 116%; in [17] it was 40.3%. Also, in assay [18], the growth is 51.2%.

With `Cc1cc2ncc(-c3cc4ccccc4c(N4CCN(C)CC4)n3)nc2cc1C`, the growth in [1] is -69.7% (active); in assay [2] it was -60.4% (active); in assay [3], 56.1%; in [4] it was 73%; in assay [5] it was -30.9% (active); in assay [6], 57.5%. Moreover, the growth is 16.2% in assay [7]; -46.6% (active) in assay [8]; -83.8% (active) in [9]; -69.9% (active) in assay [10]; 73.8% in assay [11]; 31.5% in [12]. The growth in assay [13] was 4.16% (active); in assay [14], 67.2%; in [15], -42.1% (active); in assay [16] it was 30.2%; in [17] it was 1.37% (active); in assay [18], -8.83% (active).

For `NC(=O)c1c(NC(=O)c2ccc(F)cc2F)sc2c1CCC(=O)C2`, the growth in assay [1] is 11.8%; in [2] it was 59.8%; in [3] it was 66.8%; in assay [4], 59.3%; in [5] it was 32.4%; in assay [6], 16.3%. For the same compound, the growth in assay [7] is 64.6%; in assay [8], 22.6%; in [9], 22.6%; in assay [10], 37%; in assay [11] it was 73.6%; in [12], 72.9%. For the same compound, the growth in assay [13] is 29.3%; in assay [14] it was 61.9%; in assay [15], 7.96% (active); in assay [16], 33.9%; in assay [19], 100%; in [17], 18.3%. Further, the growth in assay [18] was 40.6%.
